From PubChem BioAssay (EPA / NIEHS)
Inconclusive results are not listed. Calls of active or inactive are those of the source. The calls were made as follows, unless noted: active = hit-call score of the fitted dose curve at least 0.9, where 1 is the maximum; inconclusive = response in the unintended direction; inactive = score below 0.9.

Experiments:
[1] = CEETOX_H295R_CORTISOL_noMTC: CeeTox H295R High-throughput Steroidogenesis Assay for Cortisol, maximum tolerated concentration (MTC) filtered results only (AID 2283916; active = hit-call score of the fitted dose curve at least 0.9, where 1 is the maximum; inactive = score below 0.9); conditions: actives raise or lower the signal
Summary of the method: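 Cortisol secretion measured by LC-MS/MS after 48 h chemical treatment (final 0.1% DMSO) of forskolin-primed (10 uM, 48 h) H295R cells; gain or loss fitted relative to DMSO, without maximum-tolerated-concentration filtering.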

[2] = CEETOX_H295R_CORTIC_noMTC: CeeTox H295R High-throughput Steroidogenesis Assay for Corticosterone (CORTIC), maximum tolerated concentration (MTC) filtered results only (AID 2283917; active = hit-call score of the fitted dose curve at least 0.9, where 1 is the maximum; inactive = score below 0.9); conditions: actives raise or lower the signal
Summary of the method: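 Human adrenal H295R cells were prestimulated 48 h with 10 uM forskolin, then exposed 48 h to chemical in 0.1% DMSO. Medium corticosterone was MTBE-extracted and quantified by HPLC-MS/MS; bidirectional fits versus DMSO, concentrations not MTC-filtered.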

[3] = CEETOX_H295R_DOC_noMTC: CeeTox H295R High-throughput Steroidogenesis Assay for DOC, maximum tolerated concentration (MTC) filtered results only (AID 2283918; active = hit-call score of the fitted dose curve at least 0.9, where 1 is the maximum; inactive = score below 0.9); conditions: actives raise or lower the signal
Summary of the method: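 11-Deoxycorticosterone secreted by human adrenal H295R cells quantified by HPLC-MS/MS after 48 h chemical exposure (0.1% DMSO), following 48 h 10 uM forskolin prestimulation. Concentrations not filtered by MTT-derived MTC; bidirectional fitting.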

[4] = CEETOX_H295R_PROG_noMTC: CeeTox H295R High-throughput Steroidogenesis Assay for Progesterone (PROG), maximum tolerated concentration (MTC) filtered results only (AID 2283920; active = hit-call score of the fitted dose curve at least 0.9, where 1 is the maximum; inactive = score below 0.9); conditions: actives raise or lower the signal
Summary of the method: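 Progesterone secreted into medium was measured by HPLC-MS/MS after MTBE extraction, following 48 h chemical exposure (0.1% DMSO) of forskolin-prestimulated (10 uM, 48 h) H295R adrenal cells. Gain or loss fitted against DMSO; no MTC filtering.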

[5] = molecular target: Thyroid hormone receptor alpha (Rattus norvegicus) + Thyroid hormone receptor beta (Rattus norvegicus) (UniProt P18113+P63059); assay: TOX21_TR_LUC_GH3_Agonist_Followup: Tox21 GH3 Thyroid Hormone Receptor Agonism Luciferase Follow-Up Assay (AID 2283939)
Sequence of Thyroid hormone receptor alpha (Rattus norvegicus) + Thyroid hormone receptor beta (Rattus norvegicus) (P63059 whole entry, looked up): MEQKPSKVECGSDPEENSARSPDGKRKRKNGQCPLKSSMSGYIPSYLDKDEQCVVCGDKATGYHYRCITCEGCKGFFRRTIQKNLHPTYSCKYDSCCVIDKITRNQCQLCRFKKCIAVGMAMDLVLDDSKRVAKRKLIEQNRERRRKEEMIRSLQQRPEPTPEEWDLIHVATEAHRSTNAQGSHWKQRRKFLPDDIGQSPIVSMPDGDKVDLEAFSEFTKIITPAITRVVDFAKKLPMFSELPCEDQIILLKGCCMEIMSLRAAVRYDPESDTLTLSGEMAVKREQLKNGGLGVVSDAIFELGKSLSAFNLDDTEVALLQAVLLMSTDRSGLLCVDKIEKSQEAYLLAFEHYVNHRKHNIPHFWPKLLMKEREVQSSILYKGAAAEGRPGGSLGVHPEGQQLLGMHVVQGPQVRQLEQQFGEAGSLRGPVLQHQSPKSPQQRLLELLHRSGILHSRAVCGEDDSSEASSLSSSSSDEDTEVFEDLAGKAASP
Sequence of Thyroid hormone receptor alpha (Rattus norvegicus) + Thyroid hormone receptor beta (Rattus norvegicus) (P18113 whole entry, looked up): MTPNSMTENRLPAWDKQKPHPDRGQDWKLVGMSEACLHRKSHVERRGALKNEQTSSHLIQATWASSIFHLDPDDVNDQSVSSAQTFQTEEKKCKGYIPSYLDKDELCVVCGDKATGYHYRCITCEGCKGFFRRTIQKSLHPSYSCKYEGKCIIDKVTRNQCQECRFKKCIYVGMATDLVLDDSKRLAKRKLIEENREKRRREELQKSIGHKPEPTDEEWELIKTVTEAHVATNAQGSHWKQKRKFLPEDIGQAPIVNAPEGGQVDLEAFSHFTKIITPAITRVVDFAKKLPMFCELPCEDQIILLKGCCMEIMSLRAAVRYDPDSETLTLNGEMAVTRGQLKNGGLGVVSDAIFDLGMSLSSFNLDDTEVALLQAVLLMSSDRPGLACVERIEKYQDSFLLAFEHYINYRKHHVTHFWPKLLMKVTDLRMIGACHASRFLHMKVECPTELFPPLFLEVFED
Summary of the method: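 Agonist-mode confirmatory run: 15 concentrations (5 nM to 92 uM final) on GH3 rat pituitary cells, 24 h at 37C/5% CO2, T3 as positive control. Luminescence read with ONE-Glo after 30 min.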

THRA (gene 7067) = THRA (gene 7067) (UniProt P10827); assay: TOX21_TRA_COA_Agonist_Followup_ratio: Tox21 Thyroid Hormone Receptor alpha Agonism through Coactivator Recruitment Follow-Up Assay, Ratio (AID 2283948; active = hit-call score of the fitted dose curve at least 0.9, where 1 is the maximum; inactive = score below 0.9)
Sequence of THRA (gene 7067) (P10827 whole entry, looked up, the tested form may be a part): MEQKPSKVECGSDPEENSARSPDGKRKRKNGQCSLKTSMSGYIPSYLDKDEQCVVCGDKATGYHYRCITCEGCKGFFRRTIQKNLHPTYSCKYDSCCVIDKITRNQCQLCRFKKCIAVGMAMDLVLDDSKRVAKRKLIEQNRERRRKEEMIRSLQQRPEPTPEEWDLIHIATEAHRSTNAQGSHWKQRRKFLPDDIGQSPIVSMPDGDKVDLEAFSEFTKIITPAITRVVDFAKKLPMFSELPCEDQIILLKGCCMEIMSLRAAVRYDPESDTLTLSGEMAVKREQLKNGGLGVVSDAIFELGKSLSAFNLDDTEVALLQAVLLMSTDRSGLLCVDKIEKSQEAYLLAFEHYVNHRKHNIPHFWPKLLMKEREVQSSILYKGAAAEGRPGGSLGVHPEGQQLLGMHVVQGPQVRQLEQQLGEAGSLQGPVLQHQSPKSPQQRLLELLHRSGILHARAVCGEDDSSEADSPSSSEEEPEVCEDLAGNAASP
Summary of the method: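 Agonist-mode biochemical TR-FRET with TRα LBD and SRC-2 coactivator peptide; activity expressed as percent of T3 response over DMSO baseline.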

THRB (gene 7068) [6] = molecular target: THRB (gene 7068) (UniProt P10828); assay: TOX21_TRB_COA_Agonist_Followup_ratio: Tox21 Thyroid Hormone Receptor beta Agonism through Coactivator Recruitment Follow-Up Assay, Ratio (AID 2283963; active = hit-call score of the fitted dose curve at least 0.9, where 1 is the maximum; inactive = score below 0.9)
Sequence of THRB (gene 7068) (P10828 whole entry, looked up, the tested form may be a part): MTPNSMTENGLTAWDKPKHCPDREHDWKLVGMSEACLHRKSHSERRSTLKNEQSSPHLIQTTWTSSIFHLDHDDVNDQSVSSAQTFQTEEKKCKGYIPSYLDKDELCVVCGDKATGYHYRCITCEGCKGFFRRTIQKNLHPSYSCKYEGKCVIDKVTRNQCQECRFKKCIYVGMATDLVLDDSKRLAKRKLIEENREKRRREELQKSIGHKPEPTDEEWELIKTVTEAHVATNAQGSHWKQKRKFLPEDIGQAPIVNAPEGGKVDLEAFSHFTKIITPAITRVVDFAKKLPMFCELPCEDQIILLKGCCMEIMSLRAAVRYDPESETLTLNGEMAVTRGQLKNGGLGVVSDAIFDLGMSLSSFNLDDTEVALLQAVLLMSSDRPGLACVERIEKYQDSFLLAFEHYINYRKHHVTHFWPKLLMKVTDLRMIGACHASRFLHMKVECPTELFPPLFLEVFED
Summary of the method: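 Cell-free TR-FRET coactivator recruitment: GST-tagged TRβ LBD (5.0 nM) with 0.10% BSA incubated with compound, then fluorescein-SRC-2 peptide (200 nM) and Tb-anti-GST antibody (2 nM) added. 520:495 nm ratio normalized to DMSO (0%) and T3 (100%).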

[7] = molecular target: Retinoic acid receptor RXR-alpha (Homo sapiens) (UniProt P19793); assay: TOX21_TR_RXR_BLA_Agonist_Followup_ratio: Tox21 Thyroid Hormone Receptor beta Retinoid X Receptor alpha (RXRa) Agonism Beta-lactamase (BLA) Follow-Up Assay, Ratio (AID 2283968)
Sequence of Retinoic acid receptor RXR-alpha (Homo sapiens) (P19793 whole entry, looked up): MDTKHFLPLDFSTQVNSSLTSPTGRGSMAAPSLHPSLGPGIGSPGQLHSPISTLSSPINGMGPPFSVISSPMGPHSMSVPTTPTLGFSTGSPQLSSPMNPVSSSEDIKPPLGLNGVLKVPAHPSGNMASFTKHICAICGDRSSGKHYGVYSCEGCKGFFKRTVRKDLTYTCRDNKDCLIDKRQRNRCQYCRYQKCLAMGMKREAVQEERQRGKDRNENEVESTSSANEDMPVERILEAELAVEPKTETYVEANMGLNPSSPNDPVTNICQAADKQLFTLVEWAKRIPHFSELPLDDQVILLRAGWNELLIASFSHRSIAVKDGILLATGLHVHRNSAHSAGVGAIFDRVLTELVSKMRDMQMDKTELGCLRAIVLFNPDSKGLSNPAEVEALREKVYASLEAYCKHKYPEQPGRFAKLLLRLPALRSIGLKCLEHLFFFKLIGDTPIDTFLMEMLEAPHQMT
Summary of the method: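 Agonism is scored as an increase in the 460:530 nm beta-lactamase substrate ratio over DMSO in RXRa-UAS-bla HEK293T cells exposed for 16 h to 11 compound concentrations.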

THRB (gene 7068) [8] = molecular target: THRB (gene 7068) (UniProt P10828); assay: TOX21_TRB_BLA_Agonist_Followup_ratio: Tox21 Thyroid Hormone Receptor beta Agonism Beta-lactamase (BLA) Follow-Up Assay, Ratio (AID 2283954)
Summary of the method: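 Agonist mode: compounds (11-point, triplicate) incubated 18 h with HEK293T cells carrying GAL4-DBD/human TRβ-LBD and UAS-β-lactamase. Blue/green (460/530 nm) FRET ratio read after 2 h CCF4-AM loading; CellTiter-Glo viability run in the same plates.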

PGR (gene 5241) [9] = molecular target: PGR (gene 5241) (UniProt P06401); assay: TOX21_PR_BLA_Followup_Antagonist_ratio: Tox21 HEK293 Progesterone Receptor (PR) Antagonism Beta-lactamase Follow-Up Assay, Ratio (AID 2283934);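 also: PR-UAS-bla HEK293T cells stimulated with 1 nM R5020 agonist for 16 hr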
Sequence of PGR (gene 5241) (P06401 whole entry, looked up): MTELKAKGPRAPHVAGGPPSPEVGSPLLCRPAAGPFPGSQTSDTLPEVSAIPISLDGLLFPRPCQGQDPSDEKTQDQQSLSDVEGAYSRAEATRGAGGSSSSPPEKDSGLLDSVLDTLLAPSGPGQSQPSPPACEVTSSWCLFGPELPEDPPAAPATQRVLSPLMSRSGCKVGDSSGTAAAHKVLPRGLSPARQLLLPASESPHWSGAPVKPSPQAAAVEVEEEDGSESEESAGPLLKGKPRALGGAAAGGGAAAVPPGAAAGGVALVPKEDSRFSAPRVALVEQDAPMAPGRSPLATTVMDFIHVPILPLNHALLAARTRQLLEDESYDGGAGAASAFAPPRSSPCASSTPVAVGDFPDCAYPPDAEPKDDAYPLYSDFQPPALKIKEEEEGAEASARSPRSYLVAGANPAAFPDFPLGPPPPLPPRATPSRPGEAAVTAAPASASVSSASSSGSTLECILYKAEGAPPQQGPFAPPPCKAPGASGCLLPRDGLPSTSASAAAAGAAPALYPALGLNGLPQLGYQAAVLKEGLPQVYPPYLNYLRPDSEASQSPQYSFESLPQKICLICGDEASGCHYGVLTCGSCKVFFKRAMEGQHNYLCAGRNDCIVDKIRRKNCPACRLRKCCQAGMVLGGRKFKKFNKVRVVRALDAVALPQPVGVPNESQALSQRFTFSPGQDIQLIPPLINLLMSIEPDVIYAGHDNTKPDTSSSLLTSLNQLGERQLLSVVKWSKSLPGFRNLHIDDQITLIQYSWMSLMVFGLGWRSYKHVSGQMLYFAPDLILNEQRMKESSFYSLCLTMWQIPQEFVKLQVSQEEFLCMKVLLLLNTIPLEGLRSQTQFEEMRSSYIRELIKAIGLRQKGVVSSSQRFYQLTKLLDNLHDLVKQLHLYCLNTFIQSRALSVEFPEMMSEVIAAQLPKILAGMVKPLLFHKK
Summary of the method: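 Measured in PR-UAS-bla HEK293T cells co-treated with compound and 1 nM promegestone for 16 hr; beta-lactamase ratio read after 2 h FRET substrate loading, with parallel CellTiter-Glo cytotoxicity.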

[10] = TOX21_PR_BLA_Followup_Agonist_viability: Viability Assessment in the Tox21 HEK293 Progesterone Receptor (PR) Agonism Beta-lactamase Follow-Up Assay (AID 2283935);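 also: signal loss means lower viability so actives are cytotoxic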
Summary of the method: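 Viability is read as CellTiter-Glo luminescence, where loss of signal indicates cytotoxicity. The cells are PR-UAS-bla HEK293T given compounds for 16 hr at 37C and 5% CO2, in the same wells used for the bla readout.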

[11] = TOX21_PR_BLA_Followup_Antagonist_viability: Viability Assessment in the Tox21 HEK293 Progesterone Receptor (PR) Antagonism Beta-lactamase Follow-Up Assay (AID 2283936);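 also: cells exposed to compound with R5020 agonist for 16 h; hits lower the luminescence signal meaning cytotoxicity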
Summary of the method: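 PR-UAS-bla HEK293T cells in medium with 2% charcoal-stripped FBS were treated with compounds plus R5020 for 16 hr at 37C. After the beta-lactamase read, CellTiter-Glo was added to the same wells and luminescence read after 30 min at room temperature.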

[12] = TOX21_PR_LUC_Followup_Agonist_viability: Viability Assessment in the Tox21 HEK293 Progesterone Receptor (PR) Agonism Luciferase Follow-Up Assay (AID 2283941);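 also: loss of signal means cytotoxicity so actives lower viability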
Summary of the method: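 Seeding: HEK293-PR-A-luc, 3,000 cells/well, 5 h at 37C. Treatment: compound in DMSO, 16 h, 37C. Read: CellTiter-Glo ATP luminescence, signal loss taken as lower viability.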

PGR (gene 5241) [13] = molecular target: PGR (gene 5241) (UniProt P06401); assay: TOX21_PR_LUC_Followup_Antagonist: Tox21 HEK293 Progesterone Receptor (PR) Antagonism Luciferase Follow-Up Assay (AID 2283938);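 also: curve fitted upward as signal gain over DMSO baseline despite antagonist label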
Summary of the method: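 Luciferase reporter in HEK293-PR-A-luc cells: 16 h compound treatment at 37C, ONE-Glo luminescence detection, DMSO as negative control and baseline.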

[14] = TOX21_PR_LUC_Followup_Antagonist_viability: Viability Assessment in the Tox21 HEK293 Progesterone Receptor (PR) Antagonism Luciferase Follow-Up Assay (AID 2283940)
Summary of the method: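 Loss of CellTiter-Glo ATP signal indicates cytotoxicity in HEK293-PR-A-luc cells grown in 10% charcoal-stripped FBS medium, seeded 3,000 per well and incubated 16 h with compound at 37C.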

[15] = TOX21_TR_RXR_BLA_Agonist_Followup_viability: Viability Assessment in the Tox21 Thyroid Hormone Receptor beta Retinoid X Receptor alpha (RXRa) Agonism Beta-lactamase (BLA) Follow-Up Assay (AID 2283970)
Summary of the method: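 Luminescent ATP read (CellTiter-Glo) after 16h exposure of RXRa-UAS-bla HEK293T cells at 37C/5% CO2. Activity normalized to DMSO; signal loss scored as reduced viability.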

[16] = TOX21_TRB_BLA_Antagonist_Followup_viability: Viability Assessment in the Tox21 Thyroid Hormone Receptor beta Antagonism Beta-lactamase (BLA) Follow-Up Assay (AID 2283961)
Summary of the method: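 In the same wells as the reporter read, cell health was gauged by CellTiter-Glo ATP luminescence, with signal loss indicating reduced viability. Cells had been exposed to test compounds for 18 h.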

[17] = TOX21_TR_RXR_BLA_Antagonist_Followup_viability: Viability Assessment in the Tox21 Thyroid Hormone Receptor beta Retinoid X Receptor alpha (RXRa) Antagonism Beta-lactamase (BLA) Follow-Up Assay (AID 2283979)
Summary of the method: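 Follow-up compounds (11 concentrations, triplicate) were incubated 16 h at 37C/5% CO2 with HEK293T RXRa-bla cells seeded at 2,500/well in charcoal-stripped-serum medium. ATP content by CellTiter-Glo luminescence gave viability; curves fitted in both directions against DMSO.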

PGR (gene 5241) [18] = molecular target: PGR (gene 5241) (UniProt P06401); assay: TOX21_PR_BLA_Followup_Agonist_ratio: Tox21 HEK293 Progesterone Receptor (PR) Agonism Beta-lactamase Follow-Up Assay, Ratio (AID 2283933)
Summary of the method: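 Ratio-based beta-lactamase reporter signal after 16 hr compound treatment of PR-UAS-bla HEK293T cells at 37C. Substrate loading lasted 2 hr at room temperature.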

PGR (gene 5241) [19] = molecular target: PGR (gene 5241) (UniProt P06401); assay: TOX21_PR_LUC_Followup_Agonist: Tox21 HEK293 Progesterone Receptor (PR) Agonism Luciferase Follow-Up Assay (AID 2283937; active = hit-call score of the fitted dose curve at least 0.9, where 1 is the maximum; inactive = score below 0.9)
Summary of the method: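 In HEK293 cells stably expressing PR-A with a luciferase reporter, compounds were incubated 16 h at 37C, and induced luminescence was quantified with ONE-Glo, multiplexed with cell viability.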

Measured: AC50

CC1CC(OC(=O)c2ccccc2O)CC(C)(C)C1 (stereo not drawn)
inactive: [1] | [2] | [3] | [4]

CC(CCO)CCCC(C)(C)O (stereo not drawn)
active: [5] 1.44 µM
inactive: THRA (gene 7067) | THRB (gene 7068) [6] | [7]

CC(=O)OCCC(C)CC(C)(C)C (stereo not drawn)
inactive: [5] | THRA (gene 7067) | THRB (gene 7068) [8] | THRB (gene 7068) [6] | [7]

O=C(Oc1ccccc1)c1ccc(O)cc1
inactive: PGR (gene 5241) [9] | [10] | [11] | [12]

C#C[C@]1(O)CC[C@H]2[C@@H]3CCC4=Cc5oncc5C[C@]4(C)[C@H]3CC[C@@]21C
active: PGR (gene 5241) [9] 0.0919 µM
inactive: [10] | [11] | PGR (gene 5241) [13] | [14] | [12]

COC(=O)C1=C(C)NC(C)=C(C(=O)OCCN(C)Cc2ccccc2)C1c1cccc([N+](=O)[O-])c1 (stereo not drawn)
active: PGR (gene 5241) [9] 25 µM | [10] 79.9 µM | [11] 72.7 µM | PGR (gene 5241) [13] 21.8 µM
inactive: [14] | [12]

Cc1ccc(C(C)C)cc1O
inactive: [1] | [2] | [3]
active: [4] 41.4 µM

Nc1ccc(S(N)(=O)=O)cc1
inactive: THRA (gene 7067) | THRB (gene 7068) [8] | THRB (gene 7068) [6] | [7] | [15]

Cc1cccc(C)c1[N+](=O)[O-]
inactive: [5] | THRA (gene 7067) | THRB (gene 7068) [8] | THRB (gene 7068) [6] | [7] | [15]

CC(=O)O[C@]1(C(C)=O)CC[C@H]2[C@@H]3C[C@H](C)C4=CC(=O)CC[C@]4(C)[C@H]3CC[C@@]21C
inactive: [16] | [17]

CCCc1c(OCCCOc2ccc(OCC(=O)O)cc2)ccc(C(C)=O)c1O
active: PGR (gene 5241) [9] 31.5 µM | PGR (gene 5241) [13] 63.6 µM
inactive: PGR (gene 5241) [18] | [10] | [11] | PGR (gene 5241) [19] | [14] | [12]

C[C@]12CC[C@H]3[C@@H](CCC4=CC(=O)CC[C@@]43C)[C@@H]1CC[C@@H]2C(=O)CO
inactive: PGR (gene 5241) [9] | [10] | [11] | PGR (gene 5241) [13] | [14] | [12]

O=c1cc(-c2ccccc2)oc2cc(O)cc(O)c12
active: PGR (gene 5241) [9] 8.76 µM | PGR (gene 5241) [19] 31 µM
inactive: PGR (gene 5241) [18] | [10] | [11] | PGR (gene 5241) [13] | [14] | [12]

C[C@H]1C[C@H]2[C@@H]3CCC4=CC(=O)C=C[C@]4(C)[C@@]3(F)[C@@H](O)C[C@]2(C)[C@@]1(O)C(=O)COP(=O)(O)O
inactive: PGR (gene 5241) [9] | [10] | [11] | [14] | [12]

CC(=O)[C@H]1CC[C@H]2[C@@H]3CC=C4C[C@@H](O)CC[C@]4(C)[C@H]3CC[C@]12C
inactive: PGR (gene 5241) [9] | [10] | [11] | PGR (gene 5241) [13] | [12]

C[C@H]1C[C@@H]2[C@H]([C@@H](O)C[C@@]3(C)[C@H]2CC[C@]3(O)C(=O)CO)[C@@]2(C)C=CC(=O)C=C12
inactive: PGR (gene 5241) [9] | [10] | [11]
active: PGR (gene 5241) [18] 58.7 µM | PGR (gene 5241) [19] 0.334 µM
